Laboratory results taken from PubChem BioAssay AID1851 (National Center for Advancing Translational Sciences (NCATS), 2009).
Several values for one entry are separate records, joined by “and”; a condition that tells them apart may be missing. Identical values can stand only once. Among all 16,000 compounds or so, about 4,000 (25%) were called active. Not shown: some 26% with an inconclusive outcome. Calls follow the shape of the dose curve; as a rule, active = well fitted curve in the direction sought with a large enough effect; inconclusive = small, poorly fitted or top-dose-only effect, or effect the other way; inactive = no such curve, though single readings can be large or run the other way. The list is a sample of the results.

What follows are compounds tested against Cytochrome P450 2C9 (Homo sapiens) (UniProt P11712) (assay: Cytochrome panel assay with activity outcomes). Settings: recombinant CYP, pro-luciferin dealkylation, luminescence, p450-cyp2c9; series mostly up to 57.1 µM; activity, negative = inhibition: at the top concentration.
Cytochrome P450 2C9 (Homo sapiens), sequence (P11712 whole entry, looked up): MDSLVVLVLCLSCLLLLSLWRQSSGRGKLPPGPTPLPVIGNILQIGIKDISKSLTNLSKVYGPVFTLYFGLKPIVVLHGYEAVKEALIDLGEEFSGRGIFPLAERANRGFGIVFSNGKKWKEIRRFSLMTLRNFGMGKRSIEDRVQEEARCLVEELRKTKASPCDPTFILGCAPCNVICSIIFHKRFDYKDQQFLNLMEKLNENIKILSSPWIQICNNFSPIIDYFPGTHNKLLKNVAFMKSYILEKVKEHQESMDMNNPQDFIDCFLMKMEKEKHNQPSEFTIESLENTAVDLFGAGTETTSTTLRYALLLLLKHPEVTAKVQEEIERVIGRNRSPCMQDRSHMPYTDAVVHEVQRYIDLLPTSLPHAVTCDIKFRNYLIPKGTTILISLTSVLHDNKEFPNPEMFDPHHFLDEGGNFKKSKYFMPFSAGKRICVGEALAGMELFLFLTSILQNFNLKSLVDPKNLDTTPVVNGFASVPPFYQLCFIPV
% is scaled to controls: 0 for no effect and ±100 for the full control effect.

With `CC1=NN(c2ccc(F)cc2)C(=O)C1C(c1cccc(O)c1)c1c(C)[nH]n(-c2ccc(F)cc2)c1=O` (stereo unspecified) as the compound, how does the AC50 read?
The AC50 was 4.47 µM (active).

With `CCOC(=O)N1CCN(C(=O)c2ccc(Cl)c(S(=O)(=O)N3CCOCC3)c2)CC1` as the compound, how does the AC50 read?
Its AC50 is “inactive”.

`COC(=O)[C@@]1(Cc2ccc(F)cc2)[C@H]2c3cc(C(=O)N4CCCC4)n(Cc4cccc5ccccc45)c3C[C@H]2CN1C(=O)c1ccccc1` was tested. Which AC50 did it give?
The AC50 was 1.58 µM (active).

For `CC(C)c1ccc(/C=N/NC(=O)CN(c2cccc(Cl)c2Cl)S(C)(=O)=O)cc1`, which AC50 is on record?
The AC50 was 8.91 µM (active).

`CC(C)(C)NC(=O)CSc1nnc(Cc2ccc3c(c2)OCO3)n1C1CCCCC1` was tested. Which “activity, negative = inhibition” value did it give?
The value was 7.56% (inactive).

How did the AC50 turn out when `Clc1ccc([C@H](Cn2ccnc2)OCc2csc3c(Cl)cccc23)c(Cl)c1` was run?
Its AC50 is 0.316 µM (active).

With `C=CCSc1nc2c(sc3nc(C)cc(C)c32)c(=O)[nH]1` as the compound, how does the AC50 read?
Its AC50 is 7.94 µM (active).

Which AC50 does the source give for `Cn1cc(-c2nc3cnc(N4CCNCC4)nc3n(CCc3ccccc3)c2=O)c2ccccc21` here?
Its AC50 is 10 µM (active).

For `CN(C)c1ncc2nc(CCc3ccccc3)c(=O)n(-c3ccccc3)c2n1`, which AC50 is on record?
The AC50 was 12.6 µM (active).

`Cc1ccc(Sc2cc(Cl)nc(N)n2)cc1` was tested. Which “activity, negative = inhibition” value did it give?
The value was -3.63% (inactive).

Which AC50 does the source give for `CN(C)c1ncc2nc(-c3ccccc3)c(=O)n(C3CC3)c2n1` here?
The AC50 was 10 µM (active).

For `CCN1C(=O)c2cccc3c(NC(=O)c4cccc(N5C(=O)CCC5=O)c4)ccc1c23`, which “activity, negative = inhibition” value is on record?
Its value is -16.7% (inactive).

How did the activity, negative = inhibition turn out when `CN(C)CC(CN(C)C)c1ccccn1` was run?
Its activity, negative = inhibition is -2.56% [at 11.4 µM] (inactive).

Which “activity, negative = inhibition” value does the source give for `COCc1nc2c([nH]1)c(=O)n(C)c(=O)n2CC(C)C` here?
Its value is 2.72% (inactive).

`O=C(O)c1cccc2cccc(-c3cccc4cccc(C(=O)O)c34)c12` was tested. Which activity, negative = inhibition did it give?
Its activity, negative = inhibition is -4.84% [at 11.4 µM] (inactive).

How did the activity, negative = inhibition turn out when `O=[N+]([O-])c1ccccc1N=Nc1c(O)[nH]c2ccc(S(=O)(=O)O)cc12` was run?
Its activity, negative = inhibition is -11% [at 11.4 µM] (inactive).

Which “activity, negative = inhibition” value does the source give for `C[C@@H](C(=O)Nc1ccc2ccccc2c1)[C@@H]1C[C@@]1(C)[C@@H](NS(=O)(=O)c1ccc(-c2ccccc2)cc1)c1ccccc1` here?
Its value is 17.1% (inactive).

Which AC50 does the source give for `CCCC[C@]1(C2CCCC2)Cc2cc(OCC(=O)O)c(Cl)c(Cl)c2C1=O` here?
Its AC50 is 2.51 µM (active).

`COc1ccc(/C(C#N)=C/c2c(-c3ccc(Cl)cc3)nc3c(C)cccn23)cc1` was tested. Which AC50 did it give?
Its AC50 is 5.01 µM (active).

How did the “activity, negative = inhibition” value turn out when `CC(C)CN1CCCC2(CCN(C(=O)c3csnn3)CC2)C1` was run?
The value was -12.6% (inactive).

With `O=C(c1cccc(F)c1)N1CCC2(CCN(Cc3ccccc3)CC2)CC1` as the compound, how does the “activity, negative = inhibition” value read?
The value was 6.78% (inactive).

`CCN(CC)CCOC(=O)C(c1ccccc1)c1ccccc1` was tested. Which activity, negative = inhibition did it give?
The activity, negative = inhibition was -4.53% [at 25.6 µM] (inactive).

`COCCNc1cc(-c2c(C)noc2C)ncn1` was tested. Which activity, negative = inhibition did it give?
Its activity, negative = inhibition is 6.99% [at 2.29 µM] (inactive).

With `Cn1c(SCC(=O)c2ccc3c(c2)Cc2ccccc2-3)nnc1-c1ccccc1` as the compound, how does the AC50 read?
Its AC50 is 8.91 µM (active).

How did the “activity, negative = inhibition” value turn out when `Cn1cccc1C(=O)N1CCC2(CCCN(Cc3ccccc3)C2)CC1` was run?
The value was -5.56% (inactive).

How did the activity, negative = inhibition turn out when `CC(C)(C)N1C(=O)[C@H]2[C@@H]3[C@H](O)[C@H](O)CC(=O)[C@H]3CC[C@H]2C1=O` was run?
Its activity, negative = inhibition is 6.8% [at 11.4 µM] (inactive) and 2.7% [at 11.4 µM] (inactive).

For `Cc1cc(NC(=O)c2nn(C)c(C)c2[N+](=O)[O-])no1`, which “activity, negative = inhibition” value is on record?
The value was -8.43% (inactive).

Which “activity, negative = inhibition” value does the source give for `Cc1ccc(CCN2CC(C(=O)NCCCN(C)Cc3ccccc3)CC2=O)cc1` (stereo unspecified) here?
Its value is -27.8% (inactive).

For `CCn1c(C)cc(/C=C2\NC(=O)N(Cc3ccc(Cl)cc3)C2=O)c1C`, which “activity, negative = inhibition” value is on record?
Its value is -25.1% (inactive).

`O=C(NCC1CCCO1)c1ccc2c(=O)n(Cc3ccco3)c(SCC(=O)N3CCCC3)nc2c1` (stereo unspecified) was tested. Which AC50 did it give?
The AC50 was 2.24 µM (active).

`COCC(=O)N1CCC2(CC1)CCN(C(c1ccccc1)c1ccccc1)CC2` was tested. Which “activity, negative = inhibition” value did it give?
The value was 2.97% (inactive).

How did the “activity, negative = inhibition” value turn out when `CC/C(O)=C(\C#N)c1nnc2n1CCCCC2` was run?
The value was -30.9% (inactive).

For `Clc1cc2c(c(CSC3=NCN(CC4CC4)CN3)c1)OCOC2`, which activity, negative = inhibition is on record?
Its activity, negative = inhibition is 9.58% [at 11.4 µM] (inactive).

For `CCCCC(=O)Nc1ccc(C(=O)NNC(=O)CCc2ccccc2)cc1`, which “activity, negative = inhibition” value is on record?
The value was 7.05% (inactive).

For `C[C@H](CN(C)C)C(O)(c1ccccc1)c1ccccc1`, which activity, negative = inhibition is on record?
Its activity, negative = inhibition is -5.45% [at 11.4 µM] (inactive).

For `CCC(=O)NNC(=O)CCC(=O)Nc1ccccc1`, which “activity, negative = inhibition” value is on record?
The value was -5.57% (inactive).

For `COc1ccc(-c2oc3ccccc3c(=O)c2OC(=O)c2ccc(C)cc2)cc1`, which AC50 is on record?
The AC50 was 1.26 µM (active).

How did the AC50 turn out when `Cc1cc(F)ccc1S(=O)(=O)Nc1ccccc1C(=O)Nc1ccccc1N1CCOCC1` was run?
The AC50 was 0.447 µM (active).

`Cc1ccc(C(=O)Nc2ccc(Cc3ccncc3)cc2)cc1[N+](=O)[O-]` was tested. Which AC50 did it give?
Its AC50 is 0.631 µM (active).

For `CNC(=O)c1nnn(Cc2ccccc2)c1NC(=O)C(F)(F)F`, which AC50 is on record?
The AC50 was 12.6 µM (active).

How did the activity, negative = inhibition turn out when `COc1ccc(COC(=O)N/N=C2/C[C@@H](O)[C@@H](O)[C@@H]3[C@H]4C(=O)N(c5ccc(F)cc5F)C(=O)[C@@H]4CC[C@H]23)cc1` was run?
Its activity, negative = inhibition is -4.97% [at 11.4 µM] (inactive).

Which activity, negative = inhibition does the source give for `c1ccc2c(c1)nnn2CN1CCOCC1` here?
The activity, negative = inhibition was 15.8% [at 11.4 µM] (inactive).

How did the “activity, negative = inhibition” value turn out when `CC1CC(=O)c2cnc(N)nc2C1` (stereo unspecified) was run?
Its value is -14.6% (inactive).

For `CCOC(=O)COc1c(OC)cc(Cl)cc1C1Nc2ccccc2C(=O)N1c1ccc(F)cc1` (stereo unspecified), which AC50 is on record?
The AC50 was 0.282 µM (active).

With `COc1ccc(-c2nc3cnc(Nc4cccc(OC)c4)nc3n(CCC#N)c2=O)cc1` as the compound, how does the “activity, negative = inhibition” value read?
Its value is 4.66% (inactive).

With `CC1CCN(C(=O)c2ccc(COc3ccccc3Cl)o2)CC1` as the compound, how does the AC50 read?
Its AC50 is 17.8 µM (active).

How did the activity, negative = inhibition turn out when `OC1CC2CC[C@H](C1)N2CCCN1c2ccccc2Sc2ccc(Cl)cc21` (stereo partly specified) was run?
Its activity, negative = inhibition is 8.65% [at 11.4 µM] (inactive).

Which AC50 does the source give for `COc1ccc([N+](=O)[O-])cc1N(CC(O)CN(CC(C)C)CC(C)C)S(=O)(=O)c1ccccc1` (stereo unspecified) here?
Its AC50 is 12.6 µM (active).

Which “activity, negative = inhibition” value does the source give for `CN(C)C(=O)c1ccc(-c2cncnc2NC2CCNCC2)cc1` here?
Its value is 15.8% [at 2.29 µM] (inactive).

With `Cc1ccc(NC(=O)Cn2cnc3c(cnn3C(C)(C)C)c2=O)cc1` as the compound, how does the AC50 read?
The AC50 was 10 µM (active).

`O=C(O)C1C2CCC(C2)C1C(=O)NCc1ccco1` (stereo unspecified) was tested. Which “activity, negative = inhibition” value did it give?
Its value is -7.58% (inactive).

With `CNS(=O)(=O)c1ccccc1C(=N)c1ccccc1` as the compound, how does the activity, negative = inhibition read?
The activity, negative = inhibition was 9.68% [at 11.4 µM] (inactive).

For `CO[C@@H]1COC(=O)[C@@H](CCSC)NC(=O)C/C=C\[C@@H](C)COC(=O)[C@H](C)NC(=O)C/C=C\[C@H]1C`, which activity, negative = inhibition is on record?
The activity, negative = inhibition was 10% [at 11.4 µM] (inactive).

How did the “activity, negative = inhibition” value turn out when `CN(C)c1ncc2nc(-c3ccc(F)cc3)c(=O)n(Cc3cccs3)c2n1` was run?
The value was -2.96% (inactive).

`CC1=C/C(=N/O)C([C@H]2C=C(C)CC(C)(C)[C@@H]2O)C(C)(C)C1` (stereo partly specified) was tested. Which AC50 did it give?
Its AC50 is 2.51 µM (active).

`COc1ccc(CNC(=O)C(c2ccc(C)cc2)N(Cc2cccs2)C(=O)c2ccc3c(c2)OCCO3)cc1` (stereo unspecified) was tested. Which AC50 did it give?
The AC50 was 7.08 µM (active).
